Screening data as filed in PubChem BioAssay.
This is one part of a sample in which hits are shown more often than they occur.
Tgondii IFNg: T. gondii growth inhibition under IFN-gamma; Toxoplasma gondii growth in IFN-gamma-treated host cells; stronger effect = lower value; activity change, negative = inhibition, % (no concentration beside the values); 69,000 compounds, 3.8% hits; in the data active means activity change below about -70%, passing the limit was not always enough;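 further: host cells are HeLa cells infected with Toxoplasma gondii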
Of the large screens only hits and unclear results are named; the others gave an inactive call.

CC(=O)Nc1ccc(Cl)c(C(=O)NCCCOc2ccccc2)c1	none
COC[C@H]1CN(C)C[C@]12CCN(C(=O)c1ccc3ccccc3c1)C2	none
Cn1cc(CN2C(=O)NC(Cc3ccc(F)cc3)(C3CCNCC3)C2=O)cn1 (configuration not stated)	none
CCn1ccnc1-c1c(-c2ccccc2)ncn1CCN1CCOC1=O	none
Cc1cccc(Nc2nc(C(=O)NCc3ccc(N(C)C)cc3)nc3ccccc23)c1	Tgondii IFNg -78
COC(=O)c1cc2n(n1)CCCN(C(=O)c1scc3c1OCCO3)C2	none
Cc1c(Cl)cccc1NC(=O)NCC(c1cccnc1)c1cn(C)c2ccccc12 (configuration not stated)	none
CN(Cc1cc(-c2ccccc2)on1)Cc1cc2n(n1)CCNC2	none
O=C(c1ccncc1)N1CCCC(c2nc(-c3cccnc3)no2)C1 (configuration not stated)	none
Cc1cc(C)n(-c2c(Cl)cc(C(F)(F)F)cc2Cl)n1	none
COC(=O)[C@@H]1Cc2c([nH]c3ccccc23)CN1C(=O)c1cc(C)nc(C)n1	Tgondii IFNg -72
CN(C)C1CCN(Cc2ccc(C(=O)Nc3ccc4c(cnn4C)c3)cc2)C1 (configuration not stated)	none
O=C(CS(=O)(=O)c1ccc(Cl)cc1)NOC(=O)c1ccc(Cl)cc1	none
CCOC(=O)c1c(CSC2CCCCC2)oc2ccc(O)cc12	Tgondii IFNg -104
CS(=O)(=O)c1ccc(-c2ccccc2C(N)=O)cc1	none
CCc1nccc(CN2CCC(Cc3ccc(F)cc3)CC2)n1	none
CC(=O)Nc1ccc(-c2nccn2CCc2c[nH]c3ccccc23)cc1	none
c1csc(-c2nnc3n2C2(CCCC2)Cc2ccccc2-3)c1	Tgondii IFNg -97.5
CCOc1ccc(-c2nc(Cn3nnc(C(=O)Nc4c(C)cccc4C)c3C)c(C)o2)cc1	Tgondii IFNg -94
COC(=O)c1c(NCCC(C)C)c2cccc(Cl)c2[nH]c1=O	Tgondii IFNg -85
O=C(Nc1cccc(Cl)c1)c1ncn2c1CN(CC1CC1)S(=O)(=O)c1ccccc1-2	none
CCOC(=O)Cn1nc(NC(=O)COc2ccc(F)cc2F)cc1C	none
CCOc1cccc(C(=O)Nc2ccc(N3CCN(C(=O)c4ccco4)CC3)cc2)c1	Tgondii IFNg -86.4
O=C(NCc1coc(-c2ccccc2)n1)c1cccc2ccnn12	Tgondii IFNg -80
COC(=O)c1cc(OC)c(OC)cc1NC(=O)Nc1ccc(OC)cc1OC	none
CCCc1nc(C)cc(N2CCC3(CCCN(C)C3=O)C2)n1 (configuration not stated)	none
Cc1ccc(NC(=O)N2CCC(c3nc(CCNC(=O)C(C)C)cs3)CC2)cc1	none
Cc1ccccc1-n1cc(-c2ccnc(NC3CCNCC3)n2)cn1	none
COc1ccc(-c2ccc(Nc3ccc(C(=O)N4CCCCCC4)cc3)nn2)cc1	Tgondii IFNg -84
Cc1cccc(CN2C[C@H]3[C@H](C(=O)Nc4ccccc4)CCS(=O)(=O)[C@H]3C2)c1	Tgondii IFNg -115
Cc1cc2cc(C(=O)NCCNc3cccnc3)ccc2o1	none
CC1(C)CC[C@]2(C(=O)O)CC[C@]3(C)C(=CCC4[C@@]5(C)CC[C@@H](O)C(C)(C)C5CC[C@]43C)C2C1 (some centres not stated)	none
Cc1ccc(S(=O)(=O)N2CCCC(C(=O)Nc3ccc4c(c3)OCO4)C2)cc1 (configuration not stated)	none
CN1CCC(Cn2cnc(-c3ccccc3)c2-c2cn[nH]c2-c2ccccc2)C1 (configuration not stated)	none
CC(C)CN1C(=O)CCc2cc(NS(=O)(=O)c3ccccc3Cl)ccc21	none
CC1CCN(CCNC(=O)CNS(=O)(=O)c2cccc3cccnc23)CC1	none
CCN(CC)C(=O)c1ccc(-n2ccnc2)c(-n2cccc2)c1	none
COc1ccccc1-c1nc(Cc2noc(-c3ccc(F)cc3)n2)c(C)o1	none
CN1C(=O)CCc2cc(NS(=O)(=O)c3ccc(Br)cc3)ccc21	Tgondii IFNg -95
COc1ccc(Cc2n[nH]c(=O)n2-c2c(C)noc2C)cc1	none
COC(=O)c1cc2n(n1)CCN(C(=O)c1cnnn1-c1ccccc1)C2	none
Cc1ccc(F)cc1NC(=O)c1nnn(Cc2nc(-c3ccc(OC(C)C)cc3)oc2C)c1C	none
CCCC(=O)Nc1cc(C(=O)N(C)CC2COc3ccccc3O2)ccc1C (configuration not stated)	none
CN(CCCc1cnn(C)c1)C(=O)c1ccc2c(c1)OCO2	none
Cc1cc(C)cc(NC(=O)N2CCC3(CC2)NC(=O)c2ccccc2N3C)c1	none
CSc1ccc(CNC(=O)c2nnn(Cc3nc(-c4ccc(C)cc4)oc3C)c2C)cc1	none
COc1ccccc1-c1nc(Cn2nnc(C(=O)Nc3cc(C)ccc3C)c2C)c(C)o1	none
COc1ccc(Cc2ncc3c(n2)CN(C(=O)[C@@H](O)c2ccccc2)C3)cc1	none
